Assay results published in PubChem BioAssay (NCATS).
Results filed as inconclusive are left out. Unmarked numbers belong to inactive results. Calls of active or inactive are those of the source. Calls follow the shape of the dose curve; as a rule, active = well fitted cell-killing curve with a large enough effect in the repeat runs; inconclusive = weak or mixed curves, or effect the other way; inactive = flat fitted curve, though single readings scatter.

Assay: qHTS assay for small molecule antagonists of the retinoid-related orphan receptor gamma (ROR-gamma) signaling pathway - cell viability counter screen (AID 720652);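 also: compound exposure lasted 16 hr before ATP read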
Details: RORgamma reporter cell line viability counter screen; series mostly up to 92.2 µM; activity change, negative = cytotoxicity: at the top concentration
Source text: National Center for Advancing Translational Sciences [NCATS]
NIH Chemical Genomics Center [NCGC]
National Institutes of Environmental Health Sciences [NIEHS]
National Toxicology Program [NTP]
Nuclear steroid hormone receptors are involved in many biological processes including inflammatory responses, cell proliferation, and apoptosis. Environmental factors or compounds disrupting these nuclear receptor pathways and gene expression may promote susceptibility to immunotoxicants and autoimmune diseases. One important group of these expression factors are the retinoid-related orphan receptors. To assess compounds that may interfere with the retinoid-related orphan receptor gamma (ROR-gamma) transcription factor, a cell-based luciferase assay was used.
The CHO cell-based assay utilizes a TET-inducible ROR expression factor and ROR response element-LUC reporter gene. Reporter activity was induced using doxycycline and measured after 16hr incubation. Luminescence was read using Viewlux (PerkinElmer), where a decrease in reporter activity would show a decrease in luminescence. The cytotoxicity of the compounds against ROR response-Luc reporter gene cell line was quantified by measuring the intracellular ATP content.
1,000 cells in 4 uL/well were dispensed into white wall/solid bottom 1536-well plates using a Multidrop Combi (Thermo Scientific) dispenser. Following incubation at 37 C and 5% CO2 for 5 hr, 23 nL compound or DMSO vehicle were transferred by a pin tool, then the plates were treated with 1 ul doxycycline to induce reporter gene activity. After 16 hr incubation at 37 C and 5% CO2, 5 uL/well of CellTiter-Glo reagent (Promega) was then added to each plate using a Flying Reagent Dispenser and incubated at room temperature for 30 min. The luminescence intensity was quantified on a ViewLux plate reader (PerkinElmer).
% is scaled to controls: 0 for no effect and ±100 for the full control effect; potency is read from the fitted curve at half-maximal effect.

Compound | activity change, negative = cytotoxicity | Potency
CC(C)(C)OOC(C)(C)C | 7.98% | –
Brc1ccccc1 | 5.03% | –
CC(=O)[O-].CC(=O)[O-].O.O.O.[Pb+2] | – | inactive
CCCOC(=O)c1ccccc1C(=O)OCCC | 9.65% | –
CCc1cccc(CC)c1N(COC)C(=O)CCl | -13.2% | –
C1CCC2CCCCC2C1 (stereo not given) | -7.18% | –
BrCCBr | 1.21% | –
CCCCOC(=O)c1ccccc1C(=O)OCCCC | -6.72% | –
O=C1C(Cl)=C(Cl)C(=O)C(Cl)=C1Cl | – | 23.7 µM (active)
CC(O)CCl (stereo not given) | -1.85% | –
COP(=S)(OC)Oc1ccc([N+](=O)[O-])cc1 | 10.8% | –
COc1ccc(C=O)cc1OC | 4.35% | –
Cc1cccc([N+](=O)[O-])c1 | -17.2% | –
COC1=CC(=O)O[C@@H](/C=C/c2ccc3c(c2)OCO3)C1 | -4.89% | –
C/C=C/c1ccc2c(c1)OCO2 | 8.27% | –
ClC(Cl)(Cl)c1ccccc1 | – | inactive
c1ccc(OP(Oc2ccccc2)Oc2ccccc2)cc1 | -12.3% | –
C[C@]12CC[C@H]3[C@@H](CCC4=CC(=O)CC[C@@]43C)[C@@H]1CC[C@@H]2O | -7.41% | –
c1nc[nH]n1 | 0.0017% | –
CC(C)(C)OO | – | inactive

Compound | activity change, negative = cytotoxicity | Potency
ClC(Cl)=C(Cl)Cl | – | inactive
CCN(CC)c1ccccc1 | 6.23% | –
Nc1c(Cl)c(Cl)nc(C(=O)O)c1Cl | 4.28% | –
Clc1cccc(C(Cl)(Cl)Cl)n1 | -0.487% | –
ClC(Cl)=C(Cl)C(Cl)=C(Cl)Cl | 5.02% | –
Cc1ccc(O)c(C)c1 | -1.99% | –
Cc1ccccc1N | – | inactive
CCCC(=O)Cl | 4.35% | –
C=CC(C)=O | 4.64% | –
C=CC(=C)C | -17.2% | –
N#CCCCl | – | inactive
S=C=Nc1cccc2ccccc12 | -6.09% | –
O=C(O)COc1ccc(Cl)cc1Cl | – | inactive
c1ccc(-c2ccccc2)cc1 | 8.25% | –
CCC[CH2][Sn]([Cl])([Cl])[Cl] | 5.77% | –
Clc1nc(Cl)nc(Cl)n1 | -14.6% | –
CCCCCCCCCc1ccc(O)cc1 | – | 66.8 µM (active)
CC(C)(c1ccccc1)c1ccc(O)cc1 | 7.91% | –
c1ccc2c(c1)CCCC2 | 7.16% | –
C=C(C)C(=O)OCC1CO1 (stereo not given) | 8.39% | –
